Results from PubChem BioAssay (NCATS).
Where “and” joins values, the source holds several entries; their conditions need not be identical. Equal entries are not always repeated. Records with an inconclusive call do not appear. Calls of active or inactive are those of the source. Unless noted, calls come from the whole dose curve; as a rule, active = well fitted curve in the direction sought with a large enough effect; inconclusive = small, poorly fitted or top-dose-only effect, or another doubt; inactive = no such curve, though single readings can be large; an effect the other way counts as inactive or inconclusive.

Key:
[1] = AP1 Signaling Pathway (AID 357; active = well fitted curve in either direction with a large enough effect, not every such curve was filed as active;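 note: ME-180 reporter cells stimulated with EGF at its EC50 level; % is set by controls: 0 for no effect and ±100 for the full control effect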)
Summary of the method: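 Cells are seeded overnight, exposed to compound titrations and an EC50 level of EGF for 5 hours at 37 °C, then loaded with CCF4 dye for 2.5 hours. Beta-lactamase activity under the AP-1 element is read as a blue/green ratio.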

[2] = NFAT Signaling Pathway (AID 444; active = well fitted curve in either direction with a large enough effect, not every such curve was filed as active;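 note: carbachol stimulus at about its EC50 of 1 µM final; % is set by controls: 0 for no effect and ±100 for the full control effect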); conditions: Jurkat NFAT-bla M1, carbachol, beta-lactamase ratio, 5 h
Summary of the method: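 Jurkat cells with NFAT-driven β-lactamase reporter and co-expressed M1 receptor, stimulated with carbachol (final 1 uM, ~EC50), compound titration, 5 h at 37 °C. CCF4 loaded 1 h at RT; 460/530 nm ratio gave %activity and AC50.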

[3] = Stat Signaling Pathway (AID 446; active = well fitted curve in either direction with a large enough effect, not every such curve was filed as active;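 note: ME-180 cervical cancer cells given 40 pM IL-6 alongside compound; SIE-controlled beta-lactamase reporter measured as 460/530 nm FRET emission ratio; % is set by controls: 0 for no effect and ±100 for the full control effect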)
Summary of the method: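 FRET read-out (405 nm excitation, 460/530 nm emission) of a beta-lactamase reporter under a STAT-inducible element in ME-180 cervical carcinoma cells. Cells with compound receive 40 pM IL-6 for 5 h. Values are normalised to AC90 stimulation and AC90 JAK-inhibitor controls.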

[4] = biological target: Glucocorticoid receptor (Homo sapiens) (UniProt P04150); assay: GR-GFP Redistribution (AID 450;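 active = compounds whose dose series gives a full or clear partial fitted curve of increased nuclear translocation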; note: potency is the fitted concentration of half-maximal effect); conditions: U2OS GR-GFP nuclear translocation, laser cytometry, 2 h
[5] = biological target: Glucocorticoid receptor (Homo sapiens) (UniProt P04150); assay: GR-EFC Redistribution (AID 451; calls by dose curve; note: potency is the fitted concentration of half-maximal effect); conditions: CHO-K1 GR-EFC translocation, beta-gal luminescence, 2 h
Summary of the method: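 CHO-K1 cells expressing nuclear EA and GR-ED fragments of b-gal; compounds titrated up to 46 uM final, 2 h at 37 C. GR nuclear translocation read as complemented b-gal luminescence after 1 h RT detection.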

[6] = biological target: Mitogen-activated protein kinase 10 (Mus musculus) (UniProt Q61831); assay: JNK3 AlphaScreen Assay (AID 530; active = well fitted curve in either direction with a large enough effect, not every such curve was filed as active;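 note: kinase came from lysate of stimulated human HepG2 cells; signal reports phosphorylation of biotinylated GST-cJun 1-79 at Ser73 with 10 µM ATP; % is set by controls: 0 for no effect and ±100 for the full control effect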)
Summary of the method: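 Activity was read by AlphaScreen after JNK3-containing HepG2 lysate (cytokine pre-activated) phosphorylated biotinylated GST-cJun with 10 uM ATP at room temperature. Phospho-Ser73 cJun antibody with Protein-A acceptor beads provided detection.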

[7] = biological target: 3',5'-cyclic-AMP phosphodiesterase 4B (Homo sapiens) (UniProt Q07343); assay: qHTS Assay for Inhibitors of PDE-IV (AID 607; active = well fitted activation curve with a large enough effect in the main read-out, with a control signal flat, not every such curve was filed as active; note: % of control where 0% means no effect)
Summary of the method: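 Cell-based read-out of cAMP via a modified cyclic nucleotide-gated channel and membrane potential dye (535/590 nm) in HEK293 cells expressing PDE4 endogenously. Compounds tested up to 22.9 uM final; 100 uM RO 20-1724 reference.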

[8] = qHTS Assay for Lipid Storage Modulators (AID 1519; calls by dose curve); conditions: Drosophila S3 cells, BODIPY lipid droplet/cell ratio, laser cytometry, cells loaded with oleic acid; for activity change, negative = inhibition: at 25.7 µM (top of the series)
Summary of the method: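 Cells seeded at 5,000 per well were treated with compounds over a concentration series and loaded with oleic acid (400 uM, as added). Lipid droplet fluorescence (488 nm excitation, 500-530 nm channel) was read by laser-scanning cytometry and normalized to 20 uM Triacsin C.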

[9] = biological target: Luciferin 4-monooxygenase (Photinus pyralis) (UniProt P08659); assay: Biochemical firefly luciferase enzyme assay for NPC (AID 624030);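 note: purified P. pyralis luciferase at 10 nM with luciferin and ATP substrate; 0% = DMSO and -100% = full luciferase inhibition by PTC124 control; nearly all actives have a fitted effect of over 70% in size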
Summary of the method: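 Purified P. pyralis luciferase at 10 nM in 50 mM Tris Acetate (final), luminescence read within 5 minutes of enzyme addition to compounds. Activity normalised to PTC124 versus DMSO; concentration-response curves classed by r2, magnitude and activity.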

[10] = qHTS profiling for inhibitors of Plasmodium falciparum proliferation (AID 504749); note: potency is the fitted concentration of half-maximal effect;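 for activity, negative = inhibition: 0% = DMSO vehicle and full inhibition = artemisinin control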; for all read-outs here: nearly all actives have a fitted effect of over 60% in size; conditions: P. falciparum in erythrocytes, SYBR Green DNA, 72 h; for activity, negative = inhibition: at 28.7 µM (top of the series)
Summary of the method: (§1)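 Each compound contacts P. falciparum-infected red blood cells for 72 h at 37 C; lysis buffer (Tris, EDTA, saponin, Triton X, SYBR Green I) is added and fluorescence measured next morning; values normalized to controls.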

C2A = assay: as above; conditions: P. falciparum in erythrocytes, SYBR Green DNA, 72 h; series mostly up to 12.8 µM
Summary of the method: as §1

CP191 = assay: as above; conditions: P. falciparum in erythrocytes, SYBR Green DNA, 72 h; series mostly up to 12.8 µM
Summary of the method: as §1

CP247 = assay: as above; conditions: P. falciparum in erythrocytes, SYBR Green DNA, 72 h; series mostly up to 12.8 µM
Summary of the method: as §1

CP250 = assay: as above; conditions: P. falciparum in erythrocytes, SYBR Green DNA, 72 h; series mostly up to 12.8 µM
Summary of the method: as §1

CP256 = assay: as above; conditions: P. falciparum in erythrocytes, SYBR Green DNA, 72 h; series mostly up to 12.8 µM
Summary of the method: as §1

FAB9 = assay: as above; conditions: P. falciparum in erythrocytes, SYBR Green DNA, 72 h; series mostly up to 12.8 µM
Summary of the method: as §1

JCK = assay: as above; conditions: P. falciparum in erythrocytes, SYBR Green DNA, 72 h; series mostly up to 12.8 µM
Summary of the method: as §1

PC49 = assay: as above; conditions: P. falciparum in erythrocytes, SYBR Green DNA, 72 h; series mostly up to 12.8 µM
Summary of the method: as §1

[11] = S16 Schwann cell viability assay (CellTiter-Glo assay) (AID 624031);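 note: native untransfected S16 rat Schwann cells; cellular ATP luminescence as a viability measure; plate controls were DMSO-treated cells for no effect and cell-free wells for full effect; nearly all actives have a fitted effect of over 70% in size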
Summary of the method: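 Parental S16 cells, 24 h compound, 37 °C. ATP-luminescence viability; DMSO = 0% activity, empty wells as reference; curves classified by fit quality and efficacy.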

[12] = at 17.2 µM (top of the series) unless noted
[13] = measured here: cell count channel max response
[14] = measured here: lipid channel max response

Chain of 3',5'-cyclic-AMP phosphodiesterase 4B (Homo sapiens) (Q07343 whole entry, looked up): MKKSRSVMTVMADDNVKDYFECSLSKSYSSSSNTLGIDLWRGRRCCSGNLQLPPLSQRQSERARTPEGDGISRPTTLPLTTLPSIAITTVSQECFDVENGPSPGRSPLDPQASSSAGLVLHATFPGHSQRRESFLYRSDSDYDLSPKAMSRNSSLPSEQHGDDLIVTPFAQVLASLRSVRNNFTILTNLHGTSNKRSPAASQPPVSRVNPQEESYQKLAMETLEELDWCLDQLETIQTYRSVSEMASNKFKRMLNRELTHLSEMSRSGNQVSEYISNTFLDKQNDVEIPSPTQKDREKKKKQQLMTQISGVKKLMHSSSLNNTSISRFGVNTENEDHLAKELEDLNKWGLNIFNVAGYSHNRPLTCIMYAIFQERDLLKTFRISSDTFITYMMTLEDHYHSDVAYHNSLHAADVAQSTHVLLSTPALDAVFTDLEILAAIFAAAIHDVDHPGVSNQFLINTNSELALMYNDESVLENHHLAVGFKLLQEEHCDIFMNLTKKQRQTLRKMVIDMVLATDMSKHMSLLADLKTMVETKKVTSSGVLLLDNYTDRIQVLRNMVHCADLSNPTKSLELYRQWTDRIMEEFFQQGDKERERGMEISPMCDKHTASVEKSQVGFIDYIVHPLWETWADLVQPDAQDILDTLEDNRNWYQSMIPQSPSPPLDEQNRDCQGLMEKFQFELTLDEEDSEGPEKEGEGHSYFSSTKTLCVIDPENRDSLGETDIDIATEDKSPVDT
Chain of Glucocorticoid receptor (Homo sapiens) (P04150 whole entry, looked up, the tested form may be a part): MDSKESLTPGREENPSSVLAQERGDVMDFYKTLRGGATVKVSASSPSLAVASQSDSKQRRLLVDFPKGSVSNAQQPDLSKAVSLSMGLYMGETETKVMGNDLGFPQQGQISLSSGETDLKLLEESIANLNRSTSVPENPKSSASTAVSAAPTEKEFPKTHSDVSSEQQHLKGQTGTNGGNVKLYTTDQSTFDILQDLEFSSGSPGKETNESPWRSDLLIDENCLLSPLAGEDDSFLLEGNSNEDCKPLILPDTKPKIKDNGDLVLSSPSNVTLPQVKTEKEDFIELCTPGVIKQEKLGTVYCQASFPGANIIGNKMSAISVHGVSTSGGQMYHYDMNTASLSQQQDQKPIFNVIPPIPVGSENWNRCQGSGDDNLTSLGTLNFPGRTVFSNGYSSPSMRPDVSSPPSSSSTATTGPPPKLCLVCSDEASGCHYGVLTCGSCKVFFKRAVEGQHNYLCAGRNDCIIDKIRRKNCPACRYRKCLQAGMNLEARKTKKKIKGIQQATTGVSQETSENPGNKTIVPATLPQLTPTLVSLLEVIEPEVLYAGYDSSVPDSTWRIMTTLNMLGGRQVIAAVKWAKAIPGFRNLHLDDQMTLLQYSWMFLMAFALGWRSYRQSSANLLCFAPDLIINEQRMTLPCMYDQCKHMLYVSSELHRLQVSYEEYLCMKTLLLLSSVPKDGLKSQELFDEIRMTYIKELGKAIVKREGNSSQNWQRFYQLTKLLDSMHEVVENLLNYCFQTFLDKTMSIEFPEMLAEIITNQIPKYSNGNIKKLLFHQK
Chain of Luciferin 4-monooxygenase (Photinus pyralis) (P08659 whole entry, looked up): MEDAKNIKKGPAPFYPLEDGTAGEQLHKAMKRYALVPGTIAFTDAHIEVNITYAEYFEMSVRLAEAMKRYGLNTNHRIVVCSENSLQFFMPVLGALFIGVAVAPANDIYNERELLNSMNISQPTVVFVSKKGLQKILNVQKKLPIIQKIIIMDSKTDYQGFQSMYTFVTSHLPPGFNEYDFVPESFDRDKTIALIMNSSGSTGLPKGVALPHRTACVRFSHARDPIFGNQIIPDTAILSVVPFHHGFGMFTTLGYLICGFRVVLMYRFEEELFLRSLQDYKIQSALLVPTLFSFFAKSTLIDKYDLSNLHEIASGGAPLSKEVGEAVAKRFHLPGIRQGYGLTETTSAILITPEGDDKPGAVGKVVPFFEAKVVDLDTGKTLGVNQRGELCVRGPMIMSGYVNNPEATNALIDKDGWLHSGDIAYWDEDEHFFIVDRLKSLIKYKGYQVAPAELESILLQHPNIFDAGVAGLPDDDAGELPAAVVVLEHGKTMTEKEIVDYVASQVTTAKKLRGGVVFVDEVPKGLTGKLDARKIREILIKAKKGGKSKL

O=C(N/N=C\c1ccc([N+](=O)[O-])o1)c1ccc(O)cc1
-11.6%: max response [8, 14]
inactive: outcome [1] | activity change, negative = inhibition [2, 12] 1.26% | outcome [3] | Potency [4] > 20.6 µM | Potency [5] > 20.6 µM | Potency [6] | outcome [7] | activity change, negative = inhibition [8] -1.38% | Potency [9]
active: Potency ([10]; parasite line A) 1.41 µM | Potency ([10]; parasite line B) 2.82 µM | Potency (C2A) 3.16 µM | Potency (CP191) 3.16 µM | Potency (CP247) 2.82 µM | Potency (CP250) 3.16 µM | Potency (CP256) 3.55 µM | Potency (FAB9) 3.16 µM | Potency (JCK) 3.98 µM | Potency (PC49) 2.24 µM
-7.99%: max response [8, 13]

CC1(C)O[C@H]2C[C@@H]3[C@H]4CCC5=CC(=O)CC[C@@]5(C)[C@]4(F)[C@@H](O)C[C@@]3(C)[C@@]2(C(=O)CCl)O1
-11.4%: max response [8, 13]
-17.1%: max response [8, 14]
inactive: outcome [1] | outcome [3] | Potency [6] | outcome [7] | activity change, negative = inhibition [8] -3.97% | Potency [9] | outcome [11] | Potency (FAB9) | Potency (PC49)
active: Potency ([10]; parasite line B) 1.58 µM | Potency (CP191) 3.16 µM | Potency (CP247) 3.98 µM | Potency (CP250) 3.98 µM | Potency (CP256) 3.55 µM

C[C@@H]1C[C@H](OC(=O)[C@@H](O)c2ccccc2)CC(C)(C)N1C
inactive: outcome [1] | outcome [3] | Potency [4] > 20.6 µM | Potency [5] > 20.6 µM | Potency [6] | outcome [7] | activity change, negative = inhibition [8] -2.91% | Potency [9]
-2.86%: max response [8, 13]
-7.41%: max response [8, 14]

O=C1O[C@@H]([C@@H](O)CO)[C@@H](O)[C@H]1O
8.38%: max response [8, 13]
7.66%: max response [8, 14]
inactive: outcome [1] | activity change, negative = inhibition [2, 12] -7.5% | outcome [3] | Potency [4] > 20.6 µM | Potency [5] > 20.6 µM | outcome [7] | activity change, negative = inhibition [8] -0.208% | Potency [9] | activity, negative = inhibition ([10]; parasite line A) -5.65% | activity, negative = inhibition ([10]; parasite line B) 14.7% | Potency (C2A) | Potency (CP191) | Potency (CP247) | Potency (CP250) | Potency (CP256) | Potency (FAB9) | Potency (JCK) | Potency (PC49)

CC(=O)O[C@@H]1C(=O)[C@@]2(C)[C@H](O)C[C@H]3OC[C@]3(OC(C)=O)[C@@H]2[C@H](OC(=O)c2ccccc2)[C@@]2(O)C[C@H](OC(=O)[C@@H](O)[C@@H](NC(=O)c3ccccc3)c3ccccc3)C(C)=C1C2(C)C (stereo in doubt)
inactive: outcome [1] | activity change, negative = inhibition ([2]; at 17.2 µM (top of the series)) 6.42% | activity change, negative = inhibition ([2]; at 38 µM (top of the series)) 6.57% | outcome [3] | Potency [4] > 46 µM and > 20.6 µM | Potency [5] > 46 µM and > 20.6 µM | Potency [6] | outcome [7] | activity change, negative = inhibition [8] -8.68%
-5.62%: max response [8, 13]
-13.6%: max response [8, 14]
